# Screen size: about 2,300 compounds; about 1,000 (43%) were called active. The set was probably picked from earlier hits. The list is a sample of the results. Values without a mark were called inactive.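 The calls were made as follows: active = compounds inhibiting the enzyme by at least 50% at 15 µM in any one of the replicates; inactive = the rest.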
# Target: Fatty acid synthase (Homo sapiens) (UniProt P49327)
# Assay: inhibition of human FAS-TE enzyme activity – biochemical, fluorescence intensity, single concentration, confirmation (AID 624325);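 also: 0% = enzyme with DMSO only and 100% = wells lacking enzyme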
# Conditions: recombinant FAS-TE, OMFH fluorogenic substrate, at 15 µM, hits give high values
# Sequence of Fatty acid synthase (Homo sapiens) (P49327 whole entry, looked up): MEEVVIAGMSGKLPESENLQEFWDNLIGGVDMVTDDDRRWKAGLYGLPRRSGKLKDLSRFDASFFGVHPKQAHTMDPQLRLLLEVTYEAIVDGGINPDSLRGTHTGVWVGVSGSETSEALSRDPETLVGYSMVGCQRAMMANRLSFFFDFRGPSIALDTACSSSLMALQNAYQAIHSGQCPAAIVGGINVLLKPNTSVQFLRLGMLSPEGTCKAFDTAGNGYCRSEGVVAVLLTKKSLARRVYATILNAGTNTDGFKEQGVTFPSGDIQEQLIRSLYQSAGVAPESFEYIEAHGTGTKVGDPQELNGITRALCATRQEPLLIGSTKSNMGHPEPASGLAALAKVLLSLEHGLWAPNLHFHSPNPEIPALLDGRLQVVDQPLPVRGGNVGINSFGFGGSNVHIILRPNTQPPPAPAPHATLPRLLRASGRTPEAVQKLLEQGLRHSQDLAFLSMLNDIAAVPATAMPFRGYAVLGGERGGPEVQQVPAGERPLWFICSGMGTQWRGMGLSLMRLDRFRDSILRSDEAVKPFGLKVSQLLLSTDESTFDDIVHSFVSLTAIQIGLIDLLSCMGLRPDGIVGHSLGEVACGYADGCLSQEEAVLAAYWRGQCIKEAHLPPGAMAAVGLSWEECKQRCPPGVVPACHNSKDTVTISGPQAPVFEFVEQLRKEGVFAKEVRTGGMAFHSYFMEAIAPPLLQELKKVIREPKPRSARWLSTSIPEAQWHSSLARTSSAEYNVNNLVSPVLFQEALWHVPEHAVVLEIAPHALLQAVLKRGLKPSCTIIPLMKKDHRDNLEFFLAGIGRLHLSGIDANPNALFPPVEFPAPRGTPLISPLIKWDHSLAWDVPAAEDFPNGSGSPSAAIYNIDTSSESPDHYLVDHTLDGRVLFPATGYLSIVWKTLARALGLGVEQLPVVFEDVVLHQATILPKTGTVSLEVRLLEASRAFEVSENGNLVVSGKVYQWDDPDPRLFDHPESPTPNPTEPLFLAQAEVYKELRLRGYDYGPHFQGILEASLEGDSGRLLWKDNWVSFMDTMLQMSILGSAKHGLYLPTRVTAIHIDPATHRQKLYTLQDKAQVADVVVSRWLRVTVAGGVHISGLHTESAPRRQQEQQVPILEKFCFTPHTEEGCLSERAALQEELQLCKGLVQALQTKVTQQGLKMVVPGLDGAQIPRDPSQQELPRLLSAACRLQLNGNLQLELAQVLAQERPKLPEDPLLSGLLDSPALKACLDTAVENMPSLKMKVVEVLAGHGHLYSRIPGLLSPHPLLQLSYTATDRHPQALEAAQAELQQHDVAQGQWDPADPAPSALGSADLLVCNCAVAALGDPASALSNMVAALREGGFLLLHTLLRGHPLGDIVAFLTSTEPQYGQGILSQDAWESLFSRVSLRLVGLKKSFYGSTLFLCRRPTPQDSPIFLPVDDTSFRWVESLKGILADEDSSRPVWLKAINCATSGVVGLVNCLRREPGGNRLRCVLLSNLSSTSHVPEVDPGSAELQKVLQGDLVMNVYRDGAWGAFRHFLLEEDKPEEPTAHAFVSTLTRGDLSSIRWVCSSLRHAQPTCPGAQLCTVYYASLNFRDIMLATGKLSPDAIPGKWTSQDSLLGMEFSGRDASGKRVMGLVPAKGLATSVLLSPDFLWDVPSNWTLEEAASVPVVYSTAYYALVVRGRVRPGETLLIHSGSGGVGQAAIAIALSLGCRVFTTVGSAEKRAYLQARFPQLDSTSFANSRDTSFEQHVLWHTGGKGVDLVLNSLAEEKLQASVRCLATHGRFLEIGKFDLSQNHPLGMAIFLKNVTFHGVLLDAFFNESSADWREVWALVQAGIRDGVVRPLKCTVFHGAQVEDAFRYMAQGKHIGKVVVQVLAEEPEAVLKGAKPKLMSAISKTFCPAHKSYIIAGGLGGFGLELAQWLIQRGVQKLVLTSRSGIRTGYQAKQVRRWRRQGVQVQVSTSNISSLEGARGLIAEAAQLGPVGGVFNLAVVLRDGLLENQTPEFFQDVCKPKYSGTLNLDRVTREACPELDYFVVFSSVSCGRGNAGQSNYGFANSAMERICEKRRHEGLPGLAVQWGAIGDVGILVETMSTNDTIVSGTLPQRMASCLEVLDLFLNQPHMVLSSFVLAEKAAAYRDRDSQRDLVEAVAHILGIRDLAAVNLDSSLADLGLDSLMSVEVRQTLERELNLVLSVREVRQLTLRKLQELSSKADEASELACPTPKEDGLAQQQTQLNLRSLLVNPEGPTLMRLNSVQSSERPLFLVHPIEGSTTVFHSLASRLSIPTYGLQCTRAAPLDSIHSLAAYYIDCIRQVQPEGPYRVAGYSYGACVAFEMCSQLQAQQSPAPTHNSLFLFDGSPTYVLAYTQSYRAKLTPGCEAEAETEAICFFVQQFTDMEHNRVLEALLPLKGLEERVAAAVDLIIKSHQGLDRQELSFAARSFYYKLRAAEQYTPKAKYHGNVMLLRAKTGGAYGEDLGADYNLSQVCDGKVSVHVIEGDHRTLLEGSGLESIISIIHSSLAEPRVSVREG
row,SMILES,inhibition
1,CCOC(=O)[C@]12Cc3ccccc3[C@H]1N(C1CCCCC1)C(=O)c1cc(OC)ccc12,53% (active)
2,COc1ccc(-n2nnnc2C(c2cccc3ccccc23)N2CCC(n3c(=O)[nH]c4ccccc43)CC2)cc1 (stereo not drawn),34.4%
3,COc1cccc(C(c2nnnn2-c2ccc3c(c2)OCCO3)N2CCC3(CC2)C(=O)NCN3c2ccccc2)c1OC (stereo not drawn),8.72%

# Reference: PubChem BioAssay AID624325 (Sanford-Burnham Center for Chemical Genomics, 2012)
